PubChem BioAssay
Values joined by “and” are separate entries in the source; they are usually repeats but may differ in a detail not shown here. Equal entries are not always repeated. Active and inactive are the calls of the source.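 Rule for the calls, unless noted: active = inhibition at or above 50% relative to wild type and mutant plate controls; inactive = inhibition below 50%.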

How the values were obtained:
[1] = inhibitors of TNFa-induced NFkB p65 translocation, primary screen, imaging, HUVEC, MLSMR starter and 10KST1 sets (AID 438;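 active = inhibition above 20% together with a positive visual image hit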;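 note: compound added about 3h40 before a 20 min TNFalpha stimulation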;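 for inhibition: signal is the nuclear over cytoplasmic p65 intensity ratio per well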); settings: HUVEC TNFa-induced p65 nuclear translocation; cell count: measured here: nuclei count (cytotoxicity indicator), at 2.08 µM; inhibition: at 2 µM, stronger effect = higher value, 0% TNFa-plus-vehicle, 100% no-TNFa wells
[2] = reduction of polyQ htt aggregates in cells – imaging, exon1htt(103Q)mCFP cells, high-content imaging, primary screen (AID 483;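 active = visual image review flags a hit and inhibition of aggregation exceeds 20%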;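 note: compound exposure lasted 3 days before fixation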;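 for nuclei count: percent of the per-plate median nuclei count of sample wells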); settings: exon1htt(103Q)mCFP cell line, aggregate imaging, at 2 µM; inhibition of aggregation: stronger effect = higher value; nuclei count: measured here: cell count, toxicity
[3] = endothelial E-selectin expression blockers – imaging, HUVEC, immunofluorescence, MLSMR starter and 10KST1 sets, primary screen (AID 487;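 active = visually confirmed hit in the image check and inhibition above 20%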;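 for inhibition: signal is fraction of cell area covered by stained E-selectin grains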;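 for nuclei count: 100% = median nuclei count of all wells on the same plate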); settings: HUVEC TNFalpha-induced E-selectin immunofluorescence imaging, at 2 µM; inhibition: stronger effect = higher value; nuclei count: measured here: cell number, toxicity
[4] = Primary imaging screen for DUSP6 inhibitors that restore phospho-Erk in transfected HeLa cells, chemical complementation (AID 609;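 active = compounds giving at least 50% inhibition in the cell-based MKP-3 phosphatase rescue imaging test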;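 for inhibition: phospho-Erk level distribution per well compared with pooled transfected vehicle control wells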); settings: HeLa MKP-3 transfected, phospho-Erk imaging KS statistic, at 10 µM, cells stimulated with TPA for 15 min
[5] = molecular target: Dual specificity protein phosphatase 6 (Homo sapiens) (UniProt Q16828); assay: as above; settings: HeLa MKP-3 transfected, phospho-Erk imaging KS statistic; at 10 µM; stronger effect = higher value; cells stimulated with TPA for 15 min
Dual specificity protein phosphatase 6 (Homo sapiens), sequence (Q16828 whole entry, looked up): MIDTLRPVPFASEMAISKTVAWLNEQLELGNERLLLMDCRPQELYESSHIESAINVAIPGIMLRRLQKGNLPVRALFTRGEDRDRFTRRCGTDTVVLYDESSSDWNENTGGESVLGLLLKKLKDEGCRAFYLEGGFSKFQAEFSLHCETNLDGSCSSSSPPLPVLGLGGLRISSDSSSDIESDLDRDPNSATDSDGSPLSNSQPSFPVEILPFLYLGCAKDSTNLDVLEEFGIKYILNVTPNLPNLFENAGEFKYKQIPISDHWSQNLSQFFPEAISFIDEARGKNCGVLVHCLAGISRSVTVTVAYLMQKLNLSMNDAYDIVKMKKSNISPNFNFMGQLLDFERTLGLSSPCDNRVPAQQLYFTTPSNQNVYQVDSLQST

[6] = molecular target: Voltage-gated potassium channel subunit beta-2 (Rattus norvegicus) (UniProt P62483); assay: inhibitors of rat Kvbeta2 reductase activity – biochemical, NADPH fluorescence, primary screen (AID 622;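 active = fluorescence slope higher than the sample average by over 3 SD, cut at about -0.22 in these data, passing the limit was not always enough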;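 note: slope of raw intensity against log time taken from 70 to 1610 s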); settings: recombinant KvBeta, 4-cyanobenzaldehyde reduction, at 10 µM, stronger effect = higher value
Voltage-gated potassium channel subunit beta-2 (Rattus norvegicus), sequence (P62483 whole entry, looked up): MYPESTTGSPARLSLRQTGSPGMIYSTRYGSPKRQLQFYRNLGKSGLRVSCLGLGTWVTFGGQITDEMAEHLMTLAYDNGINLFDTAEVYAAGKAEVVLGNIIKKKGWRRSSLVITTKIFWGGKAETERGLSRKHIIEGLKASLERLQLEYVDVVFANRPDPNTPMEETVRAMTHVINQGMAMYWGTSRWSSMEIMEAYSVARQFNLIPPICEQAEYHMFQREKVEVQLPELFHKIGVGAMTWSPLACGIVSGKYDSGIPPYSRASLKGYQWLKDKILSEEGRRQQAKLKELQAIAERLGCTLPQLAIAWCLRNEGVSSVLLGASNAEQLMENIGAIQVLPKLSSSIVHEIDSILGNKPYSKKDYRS

[7] = molecular target: Voltage-gated potassium channel subunit beta-2 (Rattus norvegicus) (UniProt P62483); assay: enhancers of rat Kvbeta2 NADPH turnover – biochemical, NADPH fluorescence, primary screen (AID 623;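 active = NADPH fluorescence slope more negative than the mean of all samples by about 3 SD, 99.7% confidence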;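 note: fluorescence intensity change per second fitted from 20 to 320 s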); settings: Recombinant KvBeta, NADPH fluorescence decrease slope, 10 min; at 10 µM; stronger effect = lower value
[8] = molecular target: Alpha-2C adrenergic receptor (Homo sapiens) (UniProt P18825); assay: compounds altering alpha2C-coupled GIRK flux – cell-based, HEK293 alpha2C/GIRK1/2, thallium flux, primary screen (AID 624;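 active = fluorescence slope after compound addition differing from the mean of all screened samples at 99.7% confidence, in either direction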;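 note: slope of fluorescence ratio to pre-addition baseline per second over 15 to 24 s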); settings: thallium flux BTC fluorescence, at 10 µM, actives lie on both sides
Alpha-2C adrenergic receptor (Homo sapiens), sequence (P18825 whole entry, looked up): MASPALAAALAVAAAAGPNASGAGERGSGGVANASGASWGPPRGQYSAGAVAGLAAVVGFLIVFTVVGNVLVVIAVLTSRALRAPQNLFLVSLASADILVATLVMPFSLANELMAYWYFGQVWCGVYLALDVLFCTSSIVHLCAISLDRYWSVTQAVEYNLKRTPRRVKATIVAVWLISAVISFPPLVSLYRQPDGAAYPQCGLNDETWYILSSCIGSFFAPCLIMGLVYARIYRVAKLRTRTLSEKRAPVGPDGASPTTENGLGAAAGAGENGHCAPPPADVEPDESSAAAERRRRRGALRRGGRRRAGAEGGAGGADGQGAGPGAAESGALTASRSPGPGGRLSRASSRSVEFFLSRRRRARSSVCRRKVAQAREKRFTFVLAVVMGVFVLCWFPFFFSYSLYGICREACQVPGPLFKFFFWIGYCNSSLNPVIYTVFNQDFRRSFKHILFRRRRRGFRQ

[9] = inhibitors of larval lipid processing in zebrafish, primary screen, whole organism, PED6 fluorescence, gall bladder and intestine (AID 686;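 active = a full or partial loss of lipid-probe fluorescence in the fish gall bladder, intestine or both, judged by eye; inactive = no fluorescence loss, or compound toxic to the fish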;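 note: larvae 5 to 7 days old with five fish per well; signal comes from phospholipase A2 cleavage of quenched PED6 carried via bile; overnight exposure to compound and PED6 before scoring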); settings: Zebrafish larvae PED6 lipid processing, fluorescence scoring; screened at 20 µM (by protocol)
[10] = loss of swimming-algae plug formation – whole organism, Chlamydomonas reinhardtii, WT vs cilia-less mutant, absorbance, 96-well, primary screen (AID 463189); settings: Chlamydomonas reinhardtii gravitaxis, OD600 absorbance, 2 days; at 10 µM; stronger effect = higher value;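 note: 0% = wild type cc124 cells in DMSO and 100% = ciliumless bld1 mutant cells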
[11] = blockers of RIG-like receptor reporter activation – cell-based, Sendai virus stimulus, luciferase, 10K MLSCN set, TLR/RLR signaling modifier project, primary screen (AID 602276;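 active = inhibition at or above 50% at 10 µM; inactive = inhibition below 50%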;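 note: firefly luciferase from ISG56 promoter only with Renilla not read in this screen; 0% = Sendai virus plus DMSO and 100% = medium plus DMSO without virus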); settings: HEK293 RL24 IRF3 luciferase reporter, at 10 µM, stronger effect = higher value
[12] = TLR3 IRF3 reporter activation blockers – cell-based, poly I:C stimulus, luciferase, 10K MLSCN set, primary screen (AID 602277;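 active = inhibition of the reporter signal at or above 50%; inactive = inhibition below 50%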); settings: HEK293-TLR3 RL24 IRF3 luciferase reporter, at 10 µM, stronger effect = higher value
[13] = measured here: cell density z-score
[14] = measured here: nuclear c-Myc green intensity z-score
[15] = measured here: nuclear pErk red intensity z-score, stronger effect = higher value

Compound | cell count [1] | inhibition [1] | inhibition of aggregation [2] | nuclei count [2] | inhibition [3] | nuclei count [3] | z-score [4, 13] | z-score [4, 14] | z-score [4, 15] | inhibition [5] | fluorescence slope [6] | NADPH fluorescence slope [7] | slope [8] | outcome [9] | inhibition [10] | inhibition [11] | inhibition [12]
CCCCC[C@H](O)/C=C/[C@H]1C=CC(=O)[C@@H]1C/C=C\CCCC(=O)O | 543 | -11.1% (inactive) | 16% (inactive) | 84.8% | -33.9% (inactive) | 110% | 1.78 | -0.725 | -0.854 | 7.39% (inactive) | -0.458 (inactive) | -5.4e-05 (inactive) | 0.00837 (inactive) | inactive | 5.58% (inactive) | -2.27% (inactive) | 25% (inactive)
CCOC(=O)[C@H](CCc1ccccc1)N[C@@H](C)C(=O)N1CCC[C@H]1C(=O)O | 512 | -1.7% (inactive) | -27.5% (inactive) | 76.9% | -7.9% (inactive) | 112% | 1.2 | 0.592 | -0.0475 | 11.3% (inactive) | -0.554 (inactive) | -1.6e-05 (inactive) | 0.00627 (inactive) | inactive | 34.1% (inactive) | 9.18% (inactive) | 28.5% (inactive)
CCCCCC(=O)N1CC2(C)CN(C(=O)CCCCC)CC(C)(C1)C2=O | 482 | 3.2% (inactive) | -8.1% (inactive) | 97.5% | -94.9% (inactive) | 101% | 0.798 | 0.672 | 0.65 | 7.42% (inactive) | -0.352 (inactive) | -4.5e-05 (inactive) | 0.00564 (inactive) | inactive | 24% (inactive) | 6.58% (inactive) | 21.5% (inactive)
CCn1cc(C(=O)NCc2ccco2)c(=O)c2cc(F)c(N3CCN(C(=O)c4ccco4)CC3)cc21 | 380 | 16.3% (inactive) | 13.6% (inactive) | 99.3% | -117% (inactive) | 118% | 2.14 | -0.717 | 0.644 | 19.4% (inactive) | -0.279 (inactive) | 2.6e-05 (inactive) | 0.00489 (inactive) | inactive | -7.6% (inactive) | 14.3% (inactive) | 13.7% (inactive)
CC(=O)Oc1cc(C(C)C)c(OCCN(C)C)cc1C | 467 | -9.4% (inactive) | 22.4% (inactive) | 95.3% | -10.4% (inactive) | 108% | -0.0151 | 0.045 | -0.157 | 13.3% (inactive) | -0.475 (inactive) | -5.3e-05 (inactive) | 0.0046 (inactive) | inactive | 6.3% (inactive) and 24.6% (inactive) | 15% (inactive) | 49.2% (inactive)
CCC(NC(C)C)C(O)c1ccc(O)c(O)c1 (stereo not given) | 661 | -7.3% (inactive) | 1% (inactive) | 109% | -51.9% (inactive) | 117% | -1.1 | -0.395 | 0.461 | 7.39% (inactive) | -0.492 (inactive) | -5.8e-05 (inactive) | 0.00513 (inactive) | inactive | 14.5% (inactive) and 0.657% (inactive) | 13.9% (inactive) | 39.3% (inactive)
CCCCOc1ccc(C(=O)CCN2CCCCC2)cc1 | 591 | -10.4% (inactive) | 4.2% (inactive) | 92.4% | -91.6% (inactive) | 114% | 0.144 | -0.213 | -1.06 | 7.39% (inactive) | -0.421 (inactive) | -5.1e-05 (inactive) | 0.00405 (inactive) | inactive | 61.3% (active) | 4.68% (inactive) | 21.9% (inactive)
O=C(CSc1nnc(-c2ccccc2)c(-c2ccccc2)n1)N1CCOCC1 | 611 | -6.9% (inactive) | 15.5% (inactive) | 96.7% | -44.9% (inactive) | 134% | -0.179 | -0.654 | 1.26 | -3.5% (inactive) | -0.397 (inactive) | -1.1e-05 (inactive) | 0.00498 (inactive) | inactive | 9.56% (inactive) | 14.8% (inactive) | 18% (inactive)
CCCCOc1cc(C(=O)NCCN(CC)CC)c2ccccc2n1 | 511 and 578 | -5.3% (inactive) and -4.6% (inactive) | 9.3% (inactive) and -1.1% (inactive) | 92.4% and 92.8% | 13% (inactive) and -47.1% (inactive) | 125% and 129% | -0.0512 and 0.242 | 1.21 and -0.093 | 0.116 and 1.52 | 11.3% (inactive) and -6.41% (inactive) | -0.452 (inactive) and -0.465 (inactive) | -7.4e-05 (inactive) and -5.9e-05 (inactive) | 0.00498 (inactive) and 0.00574 (inactive) | inactive | 1.51% (inactive) and 12.2% (inactive) | 4.17% (inactive) and 5.36% (inactive) | 54.6% (active) and 61.4% (active)
Cc1cn([C@H]2C[C@H](N=[N+]=[N-])[C@@H](CO)O2)c(=O)[nH]c1=O | 663 | -4% (inactive) | 1.9% (inactive) | 102% | -133% (inactive) | 128% | -0.406 | -0.912 | 2.26 | -6.41% (inactive) | -0.476 (inactive) | 3.5e-07 (inactive) | 0.00535 (inactive) | inactive | -6.84% (inactive) | 17.8% (inactive) | 37% (inactive)
